The values that follow come from the supplement of paper PMC10849652.

Targets with a hit are over-represented here; the source holds about 7,900 in all. About 0.6% of all pairs of compound and target were hits. Unmarked numbers belong to inactive results.

Sequence of UniProt Q04446 (Q04446 whole entry, looked up): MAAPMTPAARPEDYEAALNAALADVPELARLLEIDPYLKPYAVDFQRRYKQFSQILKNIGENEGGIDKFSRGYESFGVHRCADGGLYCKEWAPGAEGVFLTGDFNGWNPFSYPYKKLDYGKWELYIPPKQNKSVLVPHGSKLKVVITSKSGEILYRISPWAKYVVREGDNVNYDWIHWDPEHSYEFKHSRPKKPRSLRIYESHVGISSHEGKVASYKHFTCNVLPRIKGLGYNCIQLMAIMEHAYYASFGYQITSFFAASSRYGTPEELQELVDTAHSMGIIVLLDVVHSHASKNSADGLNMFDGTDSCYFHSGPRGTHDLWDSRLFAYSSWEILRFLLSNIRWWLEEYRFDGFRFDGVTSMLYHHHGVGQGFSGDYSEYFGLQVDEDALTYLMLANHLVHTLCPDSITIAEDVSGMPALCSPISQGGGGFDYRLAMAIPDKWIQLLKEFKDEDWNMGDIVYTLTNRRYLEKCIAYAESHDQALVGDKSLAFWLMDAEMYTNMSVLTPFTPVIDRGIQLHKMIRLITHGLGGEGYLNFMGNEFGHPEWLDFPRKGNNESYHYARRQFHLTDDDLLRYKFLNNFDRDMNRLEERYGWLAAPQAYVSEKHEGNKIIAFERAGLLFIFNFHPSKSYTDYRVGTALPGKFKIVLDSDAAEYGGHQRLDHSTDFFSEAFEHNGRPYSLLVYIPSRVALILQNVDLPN
Sequence of UniProt Q96LB3 (Q96LB3 whole entry, looked up): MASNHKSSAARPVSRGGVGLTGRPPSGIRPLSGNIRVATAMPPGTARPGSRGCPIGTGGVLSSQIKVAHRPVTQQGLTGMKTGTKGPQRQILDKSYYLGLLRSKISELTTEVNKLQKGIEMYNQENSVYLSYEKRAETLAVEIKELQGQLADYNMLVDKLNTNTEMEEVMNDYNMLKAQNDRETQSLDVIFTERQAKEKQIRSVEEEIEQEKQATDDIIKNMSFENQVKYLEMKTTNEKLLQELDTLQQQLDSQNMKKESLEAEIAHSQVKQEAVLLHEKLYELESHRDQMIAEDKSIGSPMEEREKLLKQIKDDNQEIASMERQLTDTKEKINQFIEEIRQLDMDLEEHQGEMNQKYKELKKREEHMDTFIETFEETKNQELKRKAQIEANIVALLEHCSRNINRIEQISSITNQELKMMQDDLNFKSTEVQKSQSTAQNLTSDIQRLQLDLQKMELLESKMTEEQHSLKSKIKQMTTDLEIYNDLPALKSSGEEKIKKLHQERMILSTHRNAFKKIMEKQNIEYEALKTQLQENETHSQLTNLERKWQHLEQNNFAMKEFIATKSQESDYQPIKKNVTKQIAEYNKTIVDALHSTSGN
Sequence of UniProt P23434 (P23434 whole entry, looked up): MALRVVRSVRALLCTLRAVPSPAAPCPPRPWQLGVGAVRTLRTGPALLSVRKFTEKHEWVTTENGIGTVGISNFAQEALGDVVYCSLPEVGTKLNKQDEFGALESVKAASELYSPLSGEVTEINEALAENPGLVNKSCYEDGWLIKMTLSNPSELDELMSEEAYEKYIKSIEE
Sequence of UniProt P52657 (P52657 whole entry, looked up): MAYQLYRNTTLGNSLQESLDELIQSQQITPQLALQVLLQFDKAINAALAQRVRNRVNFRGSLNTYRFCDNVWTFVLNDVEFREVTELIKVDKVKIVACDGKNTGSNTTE
Sequence of UniProt Q9P2H3 (Q9P2H3 whole entry, looked up): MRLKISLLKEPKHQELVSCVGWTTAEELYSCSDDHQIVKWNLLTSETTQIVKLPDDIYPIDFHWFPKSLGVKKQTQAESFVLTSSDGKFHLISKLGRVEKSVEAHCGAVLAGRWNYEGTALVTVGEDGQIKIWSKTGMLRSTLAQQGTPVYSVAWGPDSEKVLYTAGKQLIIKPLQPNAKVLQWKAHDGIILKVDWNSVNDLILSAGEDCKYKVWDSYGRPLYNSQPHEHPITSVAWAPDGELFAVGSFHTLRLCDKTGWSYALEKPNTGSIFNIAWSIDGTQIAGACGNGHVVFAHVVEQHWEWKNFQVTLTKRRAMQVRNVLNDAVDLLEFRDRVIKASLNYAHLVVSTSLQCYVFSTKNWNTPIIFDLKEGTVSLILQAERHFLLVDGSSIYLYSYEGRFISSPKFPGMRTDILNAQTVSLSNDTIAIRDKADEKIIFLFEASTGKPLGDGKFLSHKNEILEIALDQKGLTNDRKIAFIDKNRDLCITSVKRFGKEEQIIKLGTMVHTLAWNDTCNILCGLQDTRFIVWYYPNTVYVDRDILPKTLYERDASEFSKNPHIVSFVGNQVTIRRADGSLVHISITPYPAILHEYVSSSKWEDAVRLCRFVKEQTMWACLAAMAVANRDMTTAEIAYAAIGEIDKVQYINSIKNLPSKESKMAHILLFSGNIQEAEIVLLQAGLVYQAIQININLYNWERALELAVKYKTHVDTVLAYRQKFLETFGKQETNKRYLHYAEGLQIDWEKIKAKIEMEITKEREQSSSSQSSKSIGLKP
Sequence of UniProt O14893 (O14893 whole entry, looked up): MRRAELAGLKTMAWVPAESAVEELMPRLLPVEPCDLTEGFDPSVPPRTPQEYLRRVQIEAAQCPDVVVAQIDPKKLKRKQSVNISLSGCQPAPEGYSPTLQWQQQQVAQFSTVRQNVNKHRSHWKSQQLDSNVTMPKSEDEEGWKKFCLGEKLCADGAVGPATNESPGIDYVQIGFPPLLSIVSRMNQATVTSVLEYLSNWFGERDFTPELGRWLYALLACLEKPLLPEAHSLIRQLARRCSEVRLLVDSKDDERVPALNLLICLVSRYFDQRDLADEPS
Sequence of UniProt Q96JB3 (Q96JB3 whole entry, looked up): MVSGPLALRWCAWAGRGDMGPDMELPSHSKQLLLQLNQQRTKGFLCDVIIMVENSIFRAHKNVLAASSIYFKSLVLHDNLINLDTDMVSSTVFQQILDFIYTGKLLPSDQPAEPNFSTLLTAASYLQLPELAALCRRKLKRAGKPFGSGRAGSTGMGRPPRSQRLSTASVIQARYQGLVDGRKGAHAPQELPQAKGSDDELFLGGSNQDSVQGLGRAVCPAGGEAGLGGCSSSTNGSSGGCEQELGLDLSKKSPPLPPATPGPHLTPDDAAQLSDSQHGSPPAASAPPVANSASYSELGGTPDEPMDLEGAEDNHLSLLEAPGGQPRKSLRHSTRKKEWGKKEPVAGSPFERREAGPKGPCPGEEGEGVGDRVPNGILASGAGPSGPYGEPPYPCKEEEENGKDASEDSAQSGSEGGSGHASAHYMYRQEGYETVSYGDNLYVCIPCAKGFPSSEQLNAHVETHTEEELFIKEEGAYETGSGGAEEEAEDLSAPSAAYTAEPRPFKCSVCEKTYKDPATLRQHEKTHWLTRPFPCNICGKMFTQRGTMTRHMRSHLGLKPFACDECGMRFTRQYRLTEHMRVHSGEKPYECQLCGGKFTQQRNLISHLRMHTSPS
Sequence of UniProt Q8WXD5 (Q8WXD5 whole entry, looked up): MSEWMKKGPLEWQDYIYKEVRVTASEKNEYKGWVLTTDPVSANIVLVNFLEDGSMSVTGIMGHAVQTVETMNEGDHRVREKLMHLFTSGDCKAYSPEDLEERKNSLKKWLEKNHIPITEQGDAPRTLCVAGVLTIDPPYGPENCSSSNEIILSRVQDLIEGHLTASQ
Sequence of UniProt O43427 (O43427 whole entry, looked up): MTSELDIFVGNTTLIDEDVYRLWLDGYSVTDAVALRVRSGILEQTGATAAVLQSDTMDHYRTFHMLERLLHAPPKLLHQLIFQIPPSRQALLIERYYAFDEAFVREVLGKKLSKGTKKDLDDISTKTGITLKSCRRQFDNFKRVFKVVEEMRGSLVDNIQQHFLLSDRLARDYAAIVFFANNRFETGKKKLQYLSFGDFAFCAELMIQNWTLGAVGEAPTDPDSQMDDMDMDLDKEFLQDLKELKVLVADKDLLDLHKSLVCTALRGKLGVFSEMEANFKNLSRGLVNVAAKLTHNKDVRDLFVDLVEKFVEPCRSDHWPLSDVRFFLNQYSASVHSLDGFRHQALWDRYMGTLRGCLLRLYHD
Sequence of UniProt P49840 (P49840 whole entry, looked up): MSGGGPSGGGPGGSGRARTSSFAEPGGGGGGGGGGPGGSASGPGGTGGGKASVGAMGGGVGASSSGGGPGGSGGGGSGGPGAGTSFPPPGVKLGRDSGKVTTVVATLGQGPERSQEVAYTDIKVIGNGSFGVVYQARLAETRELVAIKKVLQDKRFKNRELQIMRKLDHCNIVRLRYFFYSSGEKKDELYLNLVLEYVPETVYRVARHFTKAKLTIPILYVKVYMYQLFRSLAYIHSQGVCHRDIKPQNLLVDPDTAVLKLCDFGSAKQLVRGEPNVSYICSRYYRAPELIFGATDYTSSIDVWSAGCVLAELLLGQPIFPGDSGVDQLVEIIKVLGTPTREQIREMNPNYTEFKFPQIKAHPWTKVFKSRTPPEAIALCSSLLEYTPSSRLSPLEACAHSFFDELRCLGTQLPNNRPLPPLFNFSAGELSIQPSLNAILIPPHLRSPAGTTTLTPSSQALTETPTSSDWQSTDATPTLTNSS
Sequence of UniProt Q9NP66 (Q9NP66 whole entry, looked up): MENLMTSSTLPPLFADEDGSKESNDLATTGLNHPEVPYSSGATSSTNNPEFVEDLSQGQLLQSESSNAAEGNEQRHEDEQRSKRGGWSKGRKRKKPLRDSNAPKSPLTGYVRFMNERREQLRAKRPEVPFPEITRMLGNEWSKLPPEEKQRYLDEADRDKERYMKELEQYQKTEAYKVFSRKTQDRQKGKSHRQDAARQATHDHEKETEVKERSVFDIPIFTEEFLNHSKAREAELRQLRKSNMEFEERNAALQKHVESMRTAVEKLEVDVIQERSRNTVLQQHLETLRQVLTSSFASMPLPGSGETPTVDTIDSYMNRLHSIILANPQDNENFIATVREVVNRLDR
Sequence of UniProt Q53FT3 (Q53FT3 whole entry, looked up): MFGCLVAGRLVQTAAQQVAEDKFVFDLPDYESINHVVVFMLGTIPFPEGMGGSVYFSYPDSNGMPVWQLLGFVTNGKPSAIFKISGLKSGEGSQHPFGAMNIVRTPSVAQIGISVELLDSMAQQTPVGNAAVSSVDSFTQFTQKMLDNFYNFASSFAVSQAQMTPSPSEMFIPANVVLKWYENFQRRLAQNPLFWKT

Compound in the assay: CC(C)(O)CC(=O)NCCn1ccc2ncnc(Nc3ccc(Oc4cccc(C(F)(F)F)c4)c(Cl)c3)c21
Put plainly: log2 fold change, soluble protein after heating vs DMSO (PISA); higher = thermal stabilisation; K562 cells, 10 uM, 30 min; active = over 0.2 and 3.5 SD of the protein, either way, in both replicates (recomputed). The method in brief: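 K562 cells at 2×10^6 cells/mL were exposed to 10 μM compound for 30 min, then aliquots were heated for 3 min across 48°C-58°C, pooled, and extracted in PBS containing 0.5% NP-40 at 4°C. The supernatant after 21,000xg for 90 min was taken as soluble protein and measured by TMTpro 16plex LC-MS/MS with channel sums equalised. Thermal stability is reported relative to control samples, with values from duplicates. Fold changes are given on a log2 scale.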
As for GLCCI1 (UniProt Q86VQ1), the log2 fold change is -0.012.

In the case of GSK3A (UniProt P49840), the log2 fold change is -0.107. The same measure for HIST2H3A (UniProt Q71DI3): -0.021. Then GEMIN6 (UniProt Q8WXD5), with -0.03; and IFT80 isoform 3 (UniProt Q9P2H3), with -0.118; and FKBP4 (UniProt Q02790), with -0.036.

As for HIC2 (UniProt Q96JB3), the log2 fold change was 0.065. Then FAM91A1 (UniProt Q658Y4), with -0.198. Turning to HIKESHI (UniProt Q53FT3), the log2 fold change was -0.045.

On to HSPA8 (UniProt E9PK54), for which the log2 fold change is 0.058. As to GTF2A2 (UniProt P52657), the log2 fold change was -0.026. For the target GBE1 (UniProt Q04446), the log2 fold change was -0.074.

Regarding HMGB3 (UniProt O15347), the log2 fold change was -0.007. For the target FANCD2 isoform 1 (UniProt Q9BXW9), the log2 fold change is -0.029.

As for HBZ (UniProt P02008), the log2 fold change is -0.042.

As to GLIPR2 (UniProt Q9H4G4), the log2 fold change was 0.06. GMEB1 (UniProt Q9Y692): the log2 fold change is -0.039.

Regarding HTATIP2 isoform 3 (UniProt Q9BUP3), the log2 fold change is 0.651 (active). Regarding GOLPH3 (UniProt Q9H4A6), the log2 fold change is -0.031. Then HIP1R (UniProt O75146), with -0.034.

Consider GCSH (UniProt P23434), for which the log2 fold change is -0.031. As to GALNT11 (UniProt Q8NCW6), the log2 fold change was 0.018. The same measure for FDPS (UniProt P14324): -0.319. Consider FEN1 (UniProt P39748), for which the log2 fold change was -0.368.

On to GEMIN5 (UniProt Q8TEQ6), for which the log2 fold change is -0.049.

With HMG20A (UniProt Q9NP66), the log2 fold change was 0.062.

In the case of GALNT2 (UniProt Q10471), the log2 fold change is 0.027. IGF2BP2 (UniProt Q9Y6M1): the log2 fold change is 0.037. As to GEMIN2 (UniProt O14893), the log2 fold change was -0.307. In the case of IFT74 (UniProt Q96LB3), the log2 fold change is -0.095. Regarding HNRNPK isoform 2 (UniProt P61978), the log2 fold change was -0.025. The same measure for HNRNPH1 (UniProt P31943): 0; for FIBP (UniProt O43427): -0.143.
